Several values for one entry are separate records, joined by “and”; a condition that tells them apart may be missing. Identical values can stand only once. Records with an inconclusive call do not appear. Where a call stands in place of a potency, no number is given. Activity calls are given as the source filed them. Calls come from the whole dose curve; as a rule, active = well fitted curve in the direction sought with a large enough effect; inconclusive = small, poorly fitted or top-dose-only effect, or another doubt; inactive = no such curve, though single readings can be large; an effect the other way counts as inactive or inconclusive.
Experiments:
[1] = qHTS of pediatric cancer cell lines to identify multiple opportunities for drug repurposing: Primary screen for U-2 OS cells (AID 1347096); note: nearly all actives have a fitted effect of over 50% in size
Procedure, shortened: (§1)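 Cells (500-1,000/well) rested 5 h, then received compounds for 48 h; metabolically active cells were measured by CellTiter-Glo luminescence. Final concentrations spanned up to 46 µM (MIPE, 11-point) or 0.59 nM-46 µM (NPC, 8-point) in primary screens, 11-point in follow-ups.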

[2] = qHTS of pediatric cancer cell lines to identify multiple opportunities for drug repurposing: Primary screen for Saos-2 cells (AID 1347097); note: nearly all actives have a fitted effect of over 40% in size; note: potency is the fitted concentration of half-maximal effect
Procedure, shortened: (§2)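 Primary screen of approved and investigational compounds on cells in growth media at 37 degrees C, 5% CO2. MIPE set at 11-point and NPC set at 8-point dilutions; viability scored by ATP-based luminescence at 48 hours.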

[3] = qHTS of pediatric cancer cell lines to identify multiple opportunities for drug repurposing: Primary screen for SK-N-SH cells (AID 1347098); note: nearly all actives have a fitted effect of over 65% in size; note: potency is the fitted concentration of half-maximal effect
Procedure, shortened: as §1

[4] = qHTS of pediatric cancer cell lines to identify multiple opportunities for drug repurposing: Primary screen for NB1643 cells (AID 1347099); note: nearly all actives have a fitted effect of over 50% in size; note: potency is the fitted concentration of half-maximal effect
Procedure, shortened: as §2

[5] = qHTS of pediatric cancer cell lines to identify multiple opportunities for drug repurposing: Primary screen for LAN-5 cells (AID 1347100); note: potency is the fitted concentration of half-maximal effect
Procedure, shortened: as §1

[6] = qHTS of pediatric cancer cell lines to identify multiple opportunities for drug repurposing: Primary screen for BT-12 cells (AID 1347101); note: nearly all actives have a fitted effect of over 25% in size; note: potency is the fitted concentration of half-maximal effect
Procedure, shortened: as §1

[7] = qHTS of pediatric cancer cell lines to identify multiple opportunities for drug repurposing: Primary screen for Rh18 cells (AID 1347102); note: nearly all actives have a fitted effect of over 65% in size
Procedure, shortened: as §1

[8] = qHTS of pediatric cancer cell lines to identify multiple opportunities for drug repurposing: Primary screen for OHS-50 cells (AID 1347103); note: nearly all actives have a fitted effect of over 40% in size; note: potency is the fitted concentration of half-maximal effect
Procedure, shortened: as §1

[9] = qHTS of pediatric cancer cell lines to identify multiple opportunities for drug repurposing: Primary screen for RD cells (AID 1347104); note: nearly all actives have a fitted effect of over 55% in size; note: potency is the fitted concentration of half-maximal effect
Procedure, shortened: as §2

[10] = qHTS of pediatric cancer cell lines to identify multiple opportunities for drug repurposing: Primary screen for MG 63 (6-TG R) cells (AID 1347105); note: nearly all actives have a fitted effect of over 50% in size
Procedure, shortened: as §2

O=C(O)CSCC(=O)NC1CCSC1=O (configuration not stated)
Potency [1]: inactive
Potency [2]: inactive
Potency [3]: inactive
Potency [4]: inactive
Potency [5]: inactive
Potency [6]: inactive
Potency [7]: inactive
Potency [8]: inactive
Potency [9]: inactive
Potency [10]: inactive

CC(C)C1CCC(C(=O)N[C@H](Cc2ccccc2)C(=O)O)CC1 (some centres not stated)
Potency [1]: inactive
Potency [2]: inactive
Potency [3]: inactive
Potency [4]: inactive
Potency [5]: inactive
Potency [6]: inactive
Potency [7]: inactive
Potency [8]: inactive
Potency [9]: inactive

CCc1cc(C(N)=S)ccn1
Potency [1]: inactive
Potency [2]: inactive
Potency [3]: inactive
Potency [4]: inactive
Potency [5]: inactive
Potency [6]: inactive
Potency [7]: inactive
Potency [8]: inactive
Potency [9]: inactive
Potency [10]: inactive

CCCc1cc(C(N)=S)ccn1
Potency [1]: inactive
Potency [2]: inactive
Potency [3]: inactive
Potency [4]: inactive
Potency [5]: inactive
Potency [6]: inactive
Potency [7]: inactive
Potency [8]: inactive
Potency [9]: inactive

COc1cc([C@@H]2c3cc4c(cc3[C@H](O)[C@H]3COC(=O)[C@H]23)OCO4)cc(OC)c1OC
Potency [1]: inactive
Potency [2]: 33.5 nM (active) and 2.64 µM (active)
Potency [3]: inactive
Potency [4]: 59.6 nM (active)
Potency [5]: 7.5 nM (active) and 1 nM (active)
Potency [6]: 55 nM (active) and 1.9 nM (active)
Potency [7]: inactive
Potency [8]: 30.9 nM (active) and 1 nM (active)
Potency [9]: inactive
Potency [10]: inactive

CCOCC(O)COc1ccc(NC(=O)CC[S+](C)C)cc1 (configuration not stated)
Potency [1]: inactive
Potency [2]: inactive
Potency [3]: inactive
Potency [4]: inactive
Potency [5]: inactive
Potency [6]: inactive
Potency [7]: inactive
Potency [8]: inactive
Potency [9]: inactive
Potency [10]: inactive

C[C@]12C=CC(=O)C=C1CC[C@@H]1[C@@H]2C(=O)C[C@@]2(C)[C@H]1CC[C@]2(O)C(=O)CO
Potency [1]: inactive
Potency [2]: inactive
Potency [3]: inactive
Potency [4]: inactive
Potency [5]: inactive
Potency [6]: inactive
Potency [7]: inactive
Potency [8]: inactive
Potency [9]: inactive

CCN1CCCC1CNC(=O)c1cc(S(N)(=O)=O)ccc1OC (configuration not stated)
Potency [1]: inactive
Potency [2]: inactive
Potency [3]: inactive
Potency [4]: inactive
Potency [5]: inactive
Potency [6]: inactive
Potency [7]: inactive
Potency [8]: inactive
Potency [9]: inactive
Potency [10]: inactive

CCn1cc(C(=O)O)c(=O)c2cc(F)c(N3CCN(C)CC3)cc21
Potency [1]: inactive
Potency [2]: inactive
Potency [3]: inactive
Potency [4]: inactive
Potency [5]: inactive
Potency [6]: inactive
Potency [7]: inactive
Potency [8]: inactive
Potency [9]: inactive
Potency [10]: inactive

C#CCN[C@@H]1CCc2ccccc21
Potency [1]: inactive
Potency [2]: inactive
Potency [3]: inactive
Potency [4]: inactive
Potency [5]: inactive
Potency [6]: inactive
Potency [7]: inactive
Potency [8]: inactive
Potency [9]: inactive
Potency [10]: inactive

CCn1cc(C(=O)O)c(=O)c2cc(F)c(N3CCNCC3)cc21
Potency [1]: inactive
Potency [2]: inactive
Potency [3]: inactive
Potency [4]: inactive
Potency [5]: inactive
Potency [6]: inactive
Potency [7]: inactive
Potency [8]: inactive
Potency [9]: inactive
Potency [10]: inactive

CCn1cc(C(=O)O)c(=O)c2cc(F)c(N3CCNCC3)nc21
Potency [1]: inactive
Potency [2]: inactive
Potency [3]: inactive
Potency [4]: inactive
Potency [5]: inactive
Potency [6]: inactive
Potency [7]: inactive
Potency [8]: inactive
Potency [9]: inactive

CNS(=O)(=O)Cc1ccc2[nH]cc(CCN(C)C)c2c1
Potency [1]: inactive
Potency [2]: inactive
Potency [3]: inactive
Potency [4]: inactive
Potency [5]: inactive
Potency [6]: inactive
Potency [7]: inactive
Potency [8]: inactive
Potency [9]: inactive
Potency [10]: inactive

COc1ccccc1OCC(O)COC(N)=O (configuration not stated)
Potency [1]: inactive
Potency [2]: inactive
Potency [3]: inactive
Potency [4]: inactive
Potency [5]: inactive
Potency [6]: inactive
Potency [7]: inactive
Potency [8]: inactive
Potency [9]: inactive
Potency [10]: inactive

Nc1ccc(S(=O)(=O)Nc2ccccn2)cc1
Potency [1]: inactive
Potency [2]: inactive
Potency [3]: inactive
Potency [4]: inactive
Potency [5]: inactive
Potency [6]: inactive
Potency [7]: inactive
Potency [8]: inactive
Potency [9]: inactive
Potency [10]: inactive

CC(C)(C)C(=O)OCOP(=O)(COCCn1cnc2c(N)ncnc21)OCOC(=O)C(C)(C)C
Potency [1]: inactive
Potency [2]: 26.6 µM (active) and 23.5 µM (active)
Potency [3]: 15.4 µM (active) and 27.1 µM (active)
Potency [4]: 11.9 µM (active) and 18.7 µM (active)
Potency [5]: 16.6 µM (active)
Potency [6]: 11 µM (active) and 17.2 µM (active)
Potency [7]: inactive
Potency [8]: 6.17 µM (active) and 30.6 µM (active)
Potency [9]: 23.5 µM (active)
Potency [10]: inactive

CCOC(=O)c1ccc(OC(=O)CCCCCN=C(N)N)cc1
Potency [1]: inactive
Potency [2]: inactive
Potency [3]: inactive
Potency [4]: inactive
Potency [5]: inactive
Potency [6]: inactive
Potency [7]: inactive
Potency [8]: inactive
Potency [9]: inactive

CC(C)(C#N)c1cc(Cn2cncn2)cc(C(C)(C)C#N)c1
Potency [1]: inactive
Potency [2]: inactive
Potency [3]: inactive
Potency [4]: inactive
Potency [5]: inactive
Potency [6]: inactive
Potency [7]: inactive
Potency [8]: inactive
Potency [10]: inactive

CC[C@H](C)C(=O)O[C@H]1C[C@@H](C)C=C2C=C[C@H](C)[C@H](CC[C@@H]3C[C@@H](O)CC(=O)O3)[C@H]21
Potency [1]: inactive
Potency [2]: 5.9 µM (active)
Potency [3]: 4.86 µM (active) and 19.2 µM (active)
Potency [4]: inactive
Potency [5]: inactive
Potency [6]: 1.23 µM (active) and 3.43 µM (active)
Potency [8]: 6.92 µM (active) and 9.68 µM (active)
Potency [9]: inactive

Nc1nc(N)nc(-c2cc(Cl)ccc2Cl)n1
Potency [1]: inactive
Potency [2]: inactive
Potency [3]: inactive
Potency [4]: inactive
Potency [5]: inactive
Potency [6]: inactive
Potency [7]: inactive
Potency [8]: inactive
Potency [9]: inactive
Potency [10]: inactive

From PubChem BioAssay (NCATS)
